Screening results from PubChem BioAssay.
JMJD2A Tudor inh: qHTS Assay for Inhibitors of JMJD2A-Tudor Domain | Potency, µM (titrated, usually from 114 µM), for inactives: at the top dose activity change, negative = inhibition, usual class: inhibitors | AlphaScreen JMJD2A-Tudor / H3K4me3 peptide binding | AID 504339, 2011 | actives 4.4% (n = 390,000); note: % is set by controls: 0 for no effect and ±100 for the full control effect; nearly all actives have a fitted effect of over 50% in size
Sfp inh: qHTS Assay for Inhibitors of Bacillus subtilis Sfp phosphopantetheinyl transferase (PPTase) | 4'-phosphopantetheinyl transferase ffp (Bacillus subtilis), Q9F4F7 | Biochemical Sfp PPTase activity, qHTS | Potency, µM, without a hit: largest response in the series, negative = inhibition, usual class: inhibitors | actives 3.5% (n = 310,000);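 note: the enzyme is Sfp with the accession as filed and its product quenches rhodamine fluorescence; 0% = enzyme reaction without inhibitor and -100% = no enzyme wells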
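Step 1, compound plus 15 nM Sfp-PPTase, 15 min, room temperature. Step 2, add rhodamine-CoA (5 uM) and BHQ-2-YbbR (12.5 uM). Step 3, read 525/598 nm fluorescence at 0 and 30 min.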
G9a inh: qHTS Assay for Inhibitors of Histone Lysine Methyltransferase G9a | actives 8.8% (n = 350,000) | Histone-lysine N-methyltransferase EHMT2 (Homo sapiens), Q96KQ7 | G9a H3K9 monomethylation, AlphaScreen, 2 h | Potency, µM (top dose mostly 102 µM), without a hit: at the top dose activity, negative = inhibition, hits mostly inhibitors; note: % is set by controls: 0 for no effect and ±100 for the full control effect; nearly all actives have a fitted effect of over 75% in size
Target sequence (Q96KQ7 913-1193 limits assumed): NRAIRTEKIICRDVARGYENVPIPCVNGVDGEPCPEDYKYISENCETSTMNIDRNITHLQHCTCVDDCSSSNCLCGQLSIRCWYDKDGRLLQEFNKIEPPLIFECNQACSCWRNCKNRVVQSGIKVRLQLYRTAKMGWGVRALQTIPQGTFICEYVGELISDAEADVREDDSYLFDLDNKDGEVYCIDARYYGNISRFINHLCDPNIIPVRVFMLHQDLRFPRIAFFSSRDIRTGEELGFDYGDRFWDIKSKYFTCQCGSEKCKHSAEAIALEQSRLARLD
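Chemiluminescent proximity detection of H3K9 monomethylation, read after 10 min bead incubation in the dark. Reaction: 20 nM G9a, 500 nM biotin-H3K9 peptide, 20 uM SAM cofactor, 2 h, room temperature, following 15 min enzyme-compound preincubation.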
HP1b binding inh: HTS for Inhibitors of HP1-beta Chromodomain Interactions with Methylated Histone Tails | Chromobox protein homolog 1 (Homo sapiens), P83916 | AlphaScreen HP1-beta / biotin-H3K9me3 peptide binding | Potency, µM (top dose mostly 114 µM), without a hit: at the highest dose activity change, negative = inhibition, hits mostly inhibitors | actives 0.56% (n = 390,000); note: nearly all actives have a fitted effect of over 70% in size
Target sequence (P83916 whole entry, looked up): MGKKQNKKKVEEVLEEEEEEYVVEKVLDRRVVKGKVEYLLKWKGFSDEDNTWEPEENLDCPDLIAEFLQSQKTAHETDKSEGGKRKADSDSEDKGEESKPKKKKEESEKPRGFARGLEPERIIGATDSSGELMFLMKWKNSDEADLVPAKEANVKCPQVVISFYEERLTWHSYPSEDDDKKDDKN
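Compound inhibition of the preformed complex between 50 nM HP1-beta and 50 nM biotinylated H3K9me3 peptide was read by AlphaScreen. Buffer was PBS pH 7.4 with 0.01% Tween-20. Incubations ran 30 min at room temperature, with 10 ug/mL donor/acceptor beads.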
BAZ2B block: qHTS Assay for Inhibitors of BAZ2B | AlphaScreen BAZ2B-H3K14Ac peptide displacement | AID 504333, 2011 | Potency, µM (series often up to 114 µM), for inactives: at the top dose activity change, negative = inhibition, actives largely listed as inhibitors | Bromodomain adjacent to zinc finger domain protein 2B (Homo sapiens), Q9UIF8 | actives 4.4% (n = 360,000); note: % is set by controls: 0 for no effect and ±100 for the full control effect; nearly all actives have a fitted effect of over 60% in size
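Compounds, titrated to a top concentration of 110 uM, were incubated 30 min at room temperature with preformed BAZ2B/acetyl-K14 H3 peptide complex (50 nM each). Proximity signal was measured by AlphaScreen after 20 min with beads.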
* marks the source's active call; other numbers are inactive results; [ ] = dose if it differs, or a comment. Hits are enriched below; roughly 12% of the tested compounds scored in any of these assays. Calls come from the whole dose curve; as a rule, active = well fitted curve in the direction sought with a large enough effect; inconclusive = small, poorly fitted or top-dose-only effect, or another doubt; inactive = no such curve, though single readings can be large; an effect the other way counts as inactive or inconclusive. Potency is the fitted concentration of half-maximal effect.

Results for COc1cccc(C2=CC(c3ccc(OC)c(OC)c3OC)n3ncnc3N2)c1 (stereo not drawn) ?
JMJD2A Tudor inh: -33%; G9a inh: inconclusive; HP1b binding inh: 25%; BAZ2B block: 50µM*

Results for Nc1ccc(-c2cc(N)n(-c3ccccc3)n2)cc1 ?
JMJD2A Tudor inh: inconclusive; Sfp inh: -20%; G9a inh: -132%; HP1b binding inh: 2%; BAZ2B block: inconclusive

Results for Cn1c(=N)n(CC(O)c2ccco2)c2ccccc21 (stereo not drawn) ?
JMJD2A Tudor inh: 9%; Sfp inh: 89µM*; G9a inh: 2%[59 µM]; HP1b binding inh: 20%; BAZ2B block: 4%

Results for C#CCOCCOCCOCCNc1nc(N2CCOCC2)nc(N2CCN(C(=O)[C@H](CCC(=O)O)n3cc(C(N)Cc4ccc(O)cc4)nn3)CC2)n1 (stereo partly drawn) ?
JMJD2A Tudor inh: 89µM*; Sfp inh: inconclusive; G9a inh: 3%[12.7 µM]; HP1b binding inh: 19%; BAZ2B block: -30%

What do the screens show for `COc1ccc(OC)c(NC(=O)c2nnn(CC(=O)Nc3ccc4c(c3)OCO4)c2N)c1`?
JMJD2A Tudor inh: 19%; Sfp inh: -23%; G9a inh: 48%[59 µM]; HP1b binding inh: 47%; BAZ2B block: inconclusive

What do the screens show for `COc1ccc(/C=C2\SC(=S)NC2=O)cc1OS(=O)(=O)c1ccc(NC(C)=O)cc1`?
JMJD2A Tudor inh: -35%; Sfp inh: -11%; G9a inh: inconclusive; HP1b binding inh: -14%; BAZ2B block: -38%

Results for O=C(CCS(=O)(=O)c1ccccc1)N(CCCN1CCOCC1)c1nc2ccccc2s1 ?
JMJD2A Tudor inh: -4%; G9a inh: 40µM*; HP1b binding inh: 55%; BAZ2B block: -17%

What do the screens show for `COc1cc(CNCc2ccccn2)ccc1OCC(=O)NC(C)(C)C`?
JMJD2A Tudor inh: inconclusive; Sfp inh: -22%; G9a inh: 2%[59 µM]; HP1b binding inh: 36%; BAZ2B block: 50µM*

How did COc1cccc(C2c3[nH]c4ccccc4c3CCN2Cc2cnn(C)c2)c1 (stereo not drawn) do in these assays?
JMJD2A Tudor inh: inconclusive; Sfp inh: -3%; HP1b binding inh: -12%; BAZ2B block: inconclusive

Results for O=C(NCc1ccco1)C1Cc2ccccc2CN1C(=O)c1ccco1 (stereo not drawn) ?
JMJD2A Tudor inh: inconclusive; Sfp inh: 14%; G9a inh: -4%; HP1b binding inh: -5%; BAZ2B block: 79µM*

How did O=c1c2ccc(Cl)cc2[nH]c(=S)n1CCCN1CCOCC1 do in these assays?
JMJD2A Tudor inh: inconclusive; Sfp inh: -12%; G9a inh: 45µM*; HP1b binding inh: 15%; BAZ2B block: -30%

How did COc1ccc2c(c1)-c1nc(NC(=O)c3ccco3)sc1CC2 do in these assays?
JMJD2A Tudor inh: -34%; Sfp inh: -11%; G9a inh: 25µM*; HP1b binding inh: -26%; BAZ2B block: -28%

What do the screens show for `CCN(CCO)c1ccc(NC(=S)Nc2cccc(S(=O)(=O)N(C)C)c2)cc1`?
JMJD2A Tudor inh: -9%[11.4 µM]; Sfp inh: 50µM*; G9a inh: inconclusive; HP1b binding inh: -18%; BAZ2B block: inconclusive

Results for Cc1ccc(-c2n[nH]c(=O)c3ccccc23)cc1S(=O)(=O)N(C)CCO ?
JMJD2A Tudor inh: -12%; Sfp inh: 1%; G9a inh: 3%; HP1b binding inh: 10%; BAZ2B block: 14%

Results for COC(=O)c1cc(C(=O)c2c(C)cc3ccccn23)cc([N+](=O)[O-])c1 ?
JMJD2A Tudor inh: 45µM*; Sfp inh: -1%; G9a inh: 32µM*; HP1b binding inh: inconclusive; BAZ2B block: inconclusive

What do the screens show for `O=C(NCC(c1cccs1)N1CCOCC1)c1ccccc1NS(=O)(=O)c1cc([N+](=O)[O-])ccc1Cl` (stereo not drawn)?
JMJD2A Tudor inh: -7%; Sfp inh: 13%; G9a inh: 45µM*; HP1b binding inh: 26%; BAZ2B block: -4%

Results for O=C(CCCOc1ccc(Cl)cc1Cl)Nc1ccccc1C(=O)O ?
JMJD2A Tudor inh: -13%; Sfp inh: 21%; G9a inh: -3%; HP1b binding inh: 32%; BAZ2B block: -1%

How did COc1ccc(-c2coc3cc4oc(=O)cc(-c5ccccc5)c4cc23)cc1F do in these assays?
JMJD2A Tudor inh: -28%; Sfp inh: -5%; G9a inh: 14%[59 µM]; HP1b binding inh: 10%; BAZ2B block: -33%

How did O=C(C[n+]1ccc2ccccc2c1)c1cccc2ccccc12 do in these assays?
JMJD2A Tudor inh: -29%; Sfp inh: -13%; G9a inh: 28µM*; HP1b binding inh: 19%; BAZ2B block: -19%

How did CCCCc1cc(=O)oc2cc(C)cc(OCC(=O)NCCN3CCOCC3)c12 do in these assays?
JMJD2A Tudor inh: -6%; Sfp inh: 4%; G9a inh: -12%; HP1b binding inh: 33%; BAZ2B block: -18%

What do the screens show for `O=C(CSc1nccn1-c1ccccc1)NO`?
JMJD2A Tudor inh: -5%[11.4 µM]; Sfp inh: 4%; G9a inh: 4%; HP1b binding inh: -4%; BAZ2B block: inconclusive

Results for Clc1ccsc1-c1ccc2ccccc2n1 ?
JMJD2A Tudor inh: 304%; Sfp inh: -20%; G9a inh: 11%[12.7 µM]; HP1b binding inh: 456%; BAZ2B block: 179%

Results for CCN1CCN(C(CNS(=O)(=O)c2ccccc2)c2ccccc2)CC1 (stereo not drawn) ?
JMJD2A Tudor inh: -21%; Sfp inh: 16%; G9a inh: 13%; HP1b binding inh: -3%; BAZ2B block: -1%

How did O=S(=O)(c1cc(Cl)ccc1Br)N1CCOCC1 do in these assays?
JMJD2A Tudor inh: 12%; Sfp inh: 21%; G9a inh: -2%[12.7 µM]; HP1b binding inh: 23%; BAZ2B block: 7%

How did CCn1c(=O)cc(OCC(=O)NCc2ccc(C)o2)c2ccccc21 do in these assays?
JMJD2A Tudor inh: -24%; Sfp inh: 32µM*; G9a inh: inconclusive; HP1b binding inh: -4%; BAZ2B block: 4%

How did CC(=O)Nc1cc(S(=O)(=O)Nc2ccccc2C)c(C)cc1C do in these assays?
JMJD2A Tudor inh: -14%; Sfp inh: 19%; G9a inh: 81%[59 µM]; HP1b binding inh: 17%; BAZ2B block: -31%[57.1 µM]

Results for CC(C)(C)c1ccc(C(=O)O/N=C(\N)c2ccccc2)cc1 ?
JMJD2A Tudor inh: 19%; Sfp inh: 5%; G9a inh: 29%[0.501 µM]; HP1b binding inh: 47%; BAZ2B block: 0%

Results for NC(=O)c1ccc(NC(=O)CSc2nnc(-c3cccnc3)n2Cc2ccco2)cc1 ?
JMJD2A Tudor inh: 39%; Sfp inh: 5%; G9a inh: inconclusive; HP1b binding inh: 61%; BAZ2B block: -33%

What do the screens show for `CN(Cc1ccccn1)C(=O)C1CCC(=O)N(Cc2cccc(C(F)(F)F)c2)C1` (stereo not drawn)?
JMJD2A Tudor inh: -12%; Sfp inh: 15%; G9a inh: 13%; HP1b binding inh: 18%; BAZ2B block: -9%

How did O=C(Nc1ccccc1C(=O)O)c1cccc(NC(=O)c2ccc(Br)o2)c1 do in these assays?
JMJD2A Tudor inh: -30%; Sfp inh: 7%; G9a inh: 18µM*; HP1b binding inh: 11%; BAZ2B block: -1%

What do the screens show for `COc1cc(C2c3c([nH]c(=O)[nH]c3=O)Nc3ccc4ccccc4c32)ccc1O` (stereo not drawn)?
JMJD2A Tudor inh: inconclusive; Sfp inh: inconclusive; G9a inh: 50µM*; HP1b binding inh: inconclusive; BAZ2B block: inconclusive
